DSG3 Ab inh – human desmoglein-3 autoantibody binding inhibition | P32926 | DSG3-coupled beads, scFv-anti-DSG3-GFP binding, flow cytometry; active compounds read low | binding (percent of control), % at 10 µM | 310,000 tested, 0.48% active;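 active = binding more than 3 SD below its plate's average and above zero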;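 note: hits lower antibody fragment binding to DSG3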
ATG4B inh – inhibitors of human ATG4B cysteine protease. ATG4B cleavage of LC3-PLA2, NBD-HPC fluorescence, 1 h. AID 504462. inhibition, % at 8.33 µM. 340,000 tested, 0.51% active; in the data active = inhibition above about 40%
NSD2 HMT inh – inhibitors of human histone methyltransferase NSD2 | NSD2 peptide methylation, AlphaScreen, 120 min | inhibition, % at 12.5 µM | 310,000 tested, 0.54% active | AID 743445; in the data active = inhibition above about 50%
N-glyco inh – N-linked glycosylation inhibition. D54 ERlucT glycosylation luciferase reporter, 24 h; percent of 100 nM tunicamycin response. reporter increase, % at 12.5 µM. 360,000 tested, 0.23% active;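 active = mean luciferase reporter signal, scaled so untreated is 0 and the glycosylation-blocking control 100, at or above a set limit in every replicate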;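 note: luciferase carries N-glycosylation sites so blocking glycosylation raises the light; 0% = median of neutral control wells and 100% = median of 100 nM tunicamycin wells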
Vif inh – blocks HIV Vif function. HEK293T cells, Vif self-association by quenched fluorescence, imaging, 24 h. inhibition, % at 7.49 µM. 340,000 tested, 0.35% active; in the data active = inhibition above about 50%, passing the limit was not always enough
CaV13 ICDI inh – Primary screen for inhibitors of IQ motif and Ca2+-dependent inactivation inhibitor domain binding in CACNA1D, Förster resonance energy transfer in living cells, …. HEK cells, CFP/YFP FRET ICDI-IQ, plate reader, 10 min; percent FRET-ratio fall versus neutral wells. inhibition, % at 12.3 µM. 340,000 tested, 0.098% active;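 active = mean replicate inhibition of at least 30% and at least 1% of replicates passing that level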;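 note: 0% = median of the neutral control wells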
AlphaScreen art – counter-screen for NSD2 inhibitors: AlphaScreen artifacts; shares compounds with NSD2 HMT inh; AlphaScreen artifact counterscreen, preloaded methylated H4 peptide; AC35, µM (series often up to 10 µM), for the others: at the highest dose activity change, negative = signal loss; 1,500 tested, 9.4% active; AID 1053174; call rule not given here
Active calls of the source: *. Most compounds without a hit are left out; they make up all but 1.9% or so of the library.

COc1ccc(-n2nc3c(N4CCC(C(=O)NCCc5ccccc5C)CC4)nnc(C)c3c2C)cc1 was read as DSG3 Ab inh 116.4, ATG4B inh 9.4, N-glyco inh -17.2 and Vif inh -21.5.
Cc1ccc(C(c2nnnn2CCc2ccccc2)N2CCC(C)CC2)cc1 (stereo not drawn) was read as DSG3 Ab inh 98.7, ATG4B inh -1.4, NSD2 HMT inh -4.2, N-glyco inh -4.9, Vif inh 11.9 and CaV13 ICDI inh -1.4.
COc1ccc2cc(C#N)c(SCC(=O)Nc3nonc3C)nc2c1 was read as DSG3 Ab inh 118.3, ATG4B inh -4.8, NSD2 HMT inh 2.3, N-glyco inh 1.9, Vif inh 1.8 and CaV13 ICDI inh -3.8.
O=C(CCc1ccccc1)Nc1ccc(NS(=O)(=O)c2ccccc2)cc1 was read as DSG3 Ab inh 99.3, ATG4B inh -10.5, NSD2 HMT inh 0.2, N-glyco inh -2.1, Vif inh 11.2 and CaV13 ICDI inh -2.0.
For O=C1C=CC(=O)c2c(O)c(N3CCN(CCOCCO)CC3)c(Br)c(O)c21 the results were ATG4B inh 18.2, NSD2 HMT inh 81.1*, N-glyco inh -20.6, Vif inh 72.1*, CaV13 ICDI inh -3.0 and AlphaScreen art -8.2%.
NC(=O)COC(=O)c1ccc(Cl)c(S(=O)(=O)N2CCN(c3ccc(F)cc3)CC2)c1 was read as DSG3 Ab inh 90.0, ATG4B inh -3.7, NSD2 HMT inh 52.0*, N-glyco inh 1.5, Vif inh -3.7, CaV13 ICDI inh -20.0 and AlphaScreen art -5.5%.
For O=C(CCc1ccccc1)N[C@@H]1c2ccccc2CC[C@@H]1OCc1ccccc1 the results were DSG3 Ab inh 105.9, ATG4B inh -9.2, N-glyco inh -2.6, Vif inh -5.0 and CaV13 ICDI inh -8.5.
For COC1=C(N)C(=O)c2nc(C)ccc2C1=O the results were DSG3 Ab inh 82.4, ATG4B inh 28.3, NSD2 HMT inh 189.2*, N-glyco inh -1.7, Vif inh -3.5, CaV13 ICDI inh -6.5 and AlphaScreen art -1.4%.
`O=C1CC(=O)Nc2cc(S(=O)(=O)Nc3ccc(Cl)c(C(F)(F)F)c3)ccc2N1` gave DSG3 Ab inh 95.5, ATG4B inh -3.5, NSD2 HMT inh 51.8*, N-glyco inh -0.2, Vif inh -8.5, CaV13 ICDI inh -2.6 and AlphaScreen art -1.2%.
`O=C(Nc1ccc(-c2n[nH]c(=S)o2)cc1)c1ccccc1` gave DSG3 Ab inh 105.7, ATG4B inh 1.5, NSD2 HMT inh -0.8, N-glyco inh 1.7, Vif inh -12.6 and CaV13 ICDI inh -20.4.
COc1cc(Cl)c(C)cc1NC(=O)COC(=O)C1=NN(c2ccccc2)C(=O)CC1 was read as DSG3 Ab inh 98.2, ATG4B inh -7.8, NSD2 HMT inh -2.4, N-glyco inh 0.8, Vif inh -1.1 and CaV13 ICDI inh -4.7.
For CCCCn1c(Cn2nc(C(=O)O)c3ccccc3c2=O)nc2cc(S(N)(=O)=O)ccc21 the results were DSG3 Ab inh 106.3, ATG4B inh -19.3, NSD2 HMT inh 102.5*, N-glyco inh 2.7, Vif inh 0.9, CaV13 ICDI inh -6.9 and AlphaScreen art -2.6%.
CCCCn1c(N)c(N(CCC(C)C)C(=O)COC(=O)c2ccc([N+](=O)[O-])s2)c(=O)[nH]c1=O was read as DSG3 Ab inh 90.8, ATG4B inh -11.8, NSD2 HMT inh 52.9*, N-glyco inh 2.4, Vif inh 11.6, CaV13 ICDI inh -10.3 and AlphaScreen art -5.0%.
For CC1=C(C)CC(C(=O)Nc2cccc([N+](=O)[O-])c2)C(C(=O)O)C1 (stereo not drawn) the results were DSG3 Ab inh 105.1, ATG4B inh -4.5, NSD2 HMT inh -0.7, N-glyco inh -0.2, Vif inh -5.0 and CaV13 ICDI inh -6.4.
`O=C(c1cc(-c2ccc(Cl)cc2)n(-c2ccc(Cl)cc2)n1)N1CCOCC1` gave DSG3 Ab inh 103.2, ATG4B inh -4.0, NSD2 HMT inh 58.1*, N-glyco inh -0.5, Vif inh 2.4, CaV13 ICDI inh -5.1 and AlphaScreen art -2.1%.
For COc1cc2sc(C)nc2c2ccccc12 the results were DSG3 Ab inh 96.7, ATG4B inh -8.8, NSD2 HMT inh 64.0*, N-glyco inh 3.1, Vif inh 4.7, CaV13 ICDI inh -5.3 and AlphaScreen art -0.6%.
`COc1ccccc1C(=O)N1C(CC(=O)Nc2ccc(C)c(C)c2)C(=O)NC2CCCCC21` (stereo not drawn) gave DSG3 Ab inh 103.7, ATG4B inh -2.9, NSD2 HMT inh -11.3, N-glyco inh 1.8, Vif inh -4.3 and CaV13 ICDI inh -14.6.
Screening CC(C)(C)c1[nH]nc2c1C(c1ccoc1)C(C#N)=C(N)O2 (stereo not drawn) returned DSG3 Ab inh 94.9, ATG4B inh 4.4, NSD2 HMT inh 75.9*, N-glyco inh -0.7, Vif inh 12.7, CaV13 ICDI inh -2.0 and AlphaScreen art -2.4%.
Screening CC(O)(c1ccccc1)c1nc(-c2cccc(C(F)(F)F)c2)cs1 (stereo not drawn) returned NSD2 HMT inh -4.5, N-glyco inh 1.6 and CaV13 ICDI inh -5.4.
`C=CCN1C(=O)NC(c2ccc(OC)cc2)(C(F)(F)F)S/C1=C(\C#N)c1nnc(N2CCOCC2)n1-c1ccccc1` (stereo not drawn) gave DSG3 Ab inh 124.5, ATG4B inh 5.7, NSD2 HMT inh 3.8, N-glyco inh 2.8, Vif inh 4.7 and CaV13 ICDI inh -5.2.
`COc1ccc(S(=O)(=O)N2CCOC2CNC(=O)C(=O)NCCCn2ccnc2)cc1OC` (stereo not drawn) gave DSG3 Ab inh 127.2, ATG4B inh -7.4, N-glyco inh 2.9, Vif inh -0.5 and CaV13 ICDI inh -6.5.
`CCOc1ccc(CCNC(=O)CS(=O)(=O)Cc2nc(-c3ccc(OC)cc3)oc2C)cc1` gave DSG3 Ab inh inconclusive, ATG4B inh -4.2, NSD2 HMT inh 4.2, N-glyco inh 1.9, Vif inh -1.4 and CaV13 ICDI inh -7.2.
`Cc1ccc(CSc2nnc(Nc3ccc(C)cc3)s2)cc1` gave DSG3 Ab inh 67.1*, ATG4B inh -4.0, NSD2 HMT inh 126.6*, N-glyco inh -0.3, Vif inh -2.2, CaV13 ICDI inh -8.6 and AlphaScreen art -6.5%.
Screening CCOc1ccc(N2CC(C(=O)NCCc3c[nH]c4ccc(OC)cc34)CC2=O)cc1 (stereo not drawn) returned DSG3 Ab inh 112.5, ATG4B inh -5.3, NSD2 HMT inh 88.2*, N-glyco inh -0.2, Vif inh 2.1, CaV13 ICDI inh -6.9 and AlphaScreen art -2.9%.

Screens (PubChem)
